Measurements from PubChem BioAssay (NCI).
The panel holds about 83,000 compounds, 20% with a hit somewhere; the sample as a whole holds those more often.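 How to read the values: 0–100, growth inhibition (40 = 60% inhibited); 0, no net growth; -100 to 0, cell death (-40 = 40% of starting cells died; -100 = all dead).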 Values without a mark were called inactive. Activity calls are given as the source filed them. Rule for the calls: active = growth percent below 10; inactive = the rest.

Legend:
Assay in all cases: NCI-60 one-dose screen, 48 h (100 = growth as untreated, 0 = no growth, -100 = all killed)
Conditions in all cases: 10 µM unless noted
NCI-H23 lung = tested on: NCI-H23 lung
NCI-H226 lung = tested on: NCI-H226 lung
NCI-H322M lung = tested on: NCI-H322M lung
HOP-62 NSCLC = tested on: HOP-62 NSCLC
NCI-H460 lung = tested on: NCI-H460 lung
HOP-92 NSCLC = tested on: HOP-92 NSCLC
NCI-H522 lung = tested on: NCI-H522 lung
A549/ATCC NSCLC = tested on: A549/ATCC NSCLC
786-0 renal = tested on: 786-0 renal
COLO 205 colon = tested on: COLO 205 colon
DU-145 prostate = tested on: DU-145 prostate
K-562 leukemia = tested on: K-562 leukemia
MALME-3M melanoma = tested on: MALME-3M melanoma
MDA-MB-231 breast = tested on: MDA-MB-231 breast
RXF 393 renal = tested on: RXF 393 renal
SF-268 CNS = tested on: SF-268 CNS
SF-295 CNS = tested on: SF-295 CNS
SF-539 CNS = tested on: SF-539 CNS
UACC-257 melanoma = tested on: UACC-257 melanoma
M14 melanoma = tested on: M14 melanoma

Row | Structure (SMILES) | growth (NCI-H23 lung) | growth (NCI-H226 lung) | growth (NCI-H322M lung) | growth (HOP-62 NSCLC) | growth (NCI-H460 lung) | growth (HOP-92 NSCLC) | growth (NCI-H522 lung) | growth (A549/ATCC NSCLC) | growth (786-0 renal) | growth (COLO 205 colon) | growth (DU-145 prostate) | growth (K-562 leukemia) | growth (MALME-3M melanoma) | growth (MDA-MB-231 breast) | growth (RXF 393 renal) | growth (SF-268 CNS) | growth (SF-295 CNS) | growth (SF-539 CNS) | growth (UACC-257 melanoma) | growth (M14 melanoma)
1 | O=[N+]([O-])c1cccc(N=NNc2cccc([N+](=O)[O-])c2)c1 | 95.2% | 108% | 101% | 110% | 100% | 64.4% | 78% | 86.7% | 90.4% | 113% | 86.2% | 103% | 102% | 78.8% | 90.2% | 93.5% | 95.6% | 97.6% | 103% | 102%
2 | Cc1ccc(N)c(O)c1 | 86.2% | 97.5% | 91% | 91.7% | 100% | 68.1% | 73.8% | 85.4% | 90.8% | 132% | 115% | 94.3% | 72.4% | 81.7% | 82.1% | 103% | 121% | 99.1% | 80.6% | 85.6%
3 | C=CC1=C(C)C2=NC1=CC1=NC(=CC3=C(C)C4=C(O)C(C(=O)O)C(=C5NC(=C2)C(C)C5CCC(=O)O)C4=N3)C(CC)=C1C (stereo not given) | 107% | 97.5% | 112% | 121% | 107% | 108% | 116% | 94.6% | 113% | 114% | 113% | 106% | 125% | 121% | 125% | 107% | 116% | 106% | 115% | 104%
4 | CC(C)[C@H]1CCC2=C3CC[C@]45OC(=O)[C@@]6(CCC(C)(C)C[C@H]64)CC[C@@]5(C)[C@]3(C)CC[C@@]21C | 54.4% [100 µM] | 68.4% [100 µM] | 94.5% [100 µM] | 76.3% [100 µM] | 71.8% [100 µM] | 19.9% [100 µM] | 55.7% [100 µM] | 67.1% [100 µM] | 69.3% [100 µM] | 97% [100 µM] | 83.3% [100 µM] | 45.3% [100 µM] | 91.6% [100 µM] | 61.2% [100 µM] | 78.6% [100 µM] | 75.6% [100 µM] | 88.7% [100 µM] | 71.6% [100 µM] | 77.1% [100 µM] | 86.3% [100 µM]
5 | COCc1nc2ccccc2[nH]1 | 103% | 100% | 100% | 105% | 106% | 100% | 96.3% | 100% | 99.4% | 109% | 113% | 99% | 98.7% | 100% | 117% | 108% | 95.1% | 92.8% | 104% | 100%
6 | N#C/C(=C(/O)CCCO)c1nc2ccccc2c(=O)[nH]1 | 91.2% | 93.7% | 105% | 99% | 111% | 84.9% | 95% | 95.3% | 102% | 130% | 102% | 102% | 90.3% | 98.5% | 87.5% | 112% | 150% | 97.2% | 93.9% | 105%
7 | COc1ncnc2c(-c3ccccc3)cn(COCc3ccccc3)c12 | 45.8% | 66.5% | 86.6% | 75.6% | 34.1% | -0.37% (active) | 36.2% | 51.1% | 60.7% | 78.3% | 86.6% | 29.5% | 51.9% | 56.9% | 70.3% | 74.4% | 52.6% | 84.1% | 40% | 44.1%
8 | COc1ccc2nc3cc(Cl)ccc3c(Nc3ccc(O)cc3)c2c1 | 72.8% | 74.4% | 90.5% | 68.8% | 23.1% | 78.9% | 72.5% | 46.6% | 84% | 76.8% | 48.4% | 54.8% | 83.5% | 84.4% | 83.2% | 72.8% | 84.9% | 80.8% | 102% | 94.8%
9 | CCN(CC)c1cc(N)c(Cc2c(N)cc(N(CC)CC)cc2Cl)c(Cl)c1 | 11.1% | 45.6% | 96.9% | 51.8% | 35% | 26.1% | -3.79% (active) | 47% | 74.3% | 21.4% | 67.4% | 19.2% | 44.6% | 48.5% | 63.7% | 36.6% | 31.8% | 44.2% | 12.4% | 52.5%
10 | Cn1cc(-c2noc(-c3cn(C)c4ncccc34)n2)c2cc(Cl)ccc21 | 91.5% | 115% | 91.2% | 93.2% | 88% | 135% | 7.71% (active) | 79.7% | 95.4% | 91.9% | 103% | 87.4% | 90.7% | 70.4% | 121% | 82.9% | 99.2% | 56.6% | 103% | 91.6%
11 | CCn1cc(-c2[nH]c(=S)ncc2-c2ccc(Cl)cc2)c(-c2ccc(Br)cc2)n1 | 85.8% | 94% | 96.5% | 61.6% | 58.5% | 104% | 58.5% | 72.2% | 101% | 94% | 100% | 120% | 108% | 89.1% | 109% | 75.1% | 68.4% | 87.5% | 84.8% | 66.7%
12 | Nc1nc(SCc2cccc([N+](=O)[O-])c2)c2[nH]cnc2n1 | 102% | 90% | 91.2% | 94.6% | 108% | 100% | 81.1% | 97.2% | 98.1% | 114% | 104% | 92% | 107% | 103% | 73.6% | 90.2% | 93.6% | 103% | 104% | 100%
13 | O=c1[nH]cnc2c1ccn2C1OC(CO)C(O)C1O (stereo not given) | 81.4% | 75.1% | 64.6% | 76.5% | 49.4% | 8.49% (active) | 61% | 84.4% | 58.9% | 66.8% | 18.4% | 65.4% | 81.3% | 45.3% | 43.1% | 76% | 69.2% | 80.4% | 86.2% | 55.9%
14 | COc1cc2c(c(OC)c1OC)-c1ccc(NNC(N)=S)c(=O)cc1[C@@H](NC(C)=O)CC2 | 5.07% (active) | 27.9% | 64.9% | 32.7% | -3.14% (active) | -6.59% (active) | -63.3% (active) | 15.7% | 21.9% | -95.6% (active) | -14.5% (active) | 10.1% | 88.4% | 20% | -8.91% (active) | 21.3% | 10.6% | -18.4% (active) | 57.2% | -2.7% (active)
15 | CN(C)CCCNc1nc(-c2cccc(C(Cl)(Cl)Cl)c2)nc(C(Cl)(Cl)Cl)n1 | 101% | 109% | 93.7% | 111% | 108% | 53% | 94.9% | 105% | 99% | 119% | 112% | 88.2% | 88.9% | 95.8% | 109% | 106% | 94.1% | 110% | 119% | 102%
16 | CC(C)OC(=O)Nc1cc(F)c(F)cc1F | 99% | 98% | 96.3% | 99.8% | 104% | 102% | 97.8% | 97.8% | 107% | 113% | 110% | 111% | 89.9% | 103% | 104% | 101% | 102% | 96.2% | 94.8% | 93.7%
17 | CCCC[C@@H](C=O)NC(=O)[C@H](CC(C)C)NC(=O)[C@H](CC(C)C)NC(=O)OCc1ccccc1 | -17.1% (active) | -54.1% (active) | 15.1% | 11.8% | 0.451% (active) | -35.2% (active) | -0.189% (active) | 71.3% | -10% (active) | -3.03% (active) | -38.2% (active) | 0.815% (active) | -33% (active) | -32.3% (active) | -63.7% (active) | -11.9% (active) | -12% (active) | -45.7% (active) | 12.4% | -35.3% (active)
18 | COc1cc2c(cc1OCCCN1CCN(CCCOc3cc4c(cc3OC)C(=O)N3C[C@H](F)C[C@H]3C=N4)CC1)N=C[C@@H]1C[C@@H](F)CN1C2=O | 10.5% | 17.2% | -23.6% (active) | 27.6% | 1.24% (active) | -6.06% (active) | -48.8% (active) | 6.52% (active) | 12.4% | -47.1% (active) | -19.9% (active) | 2.13% (active) | -75.7% (active) | 18.8% | -52.1% (active) | 9.5% (active) | 13.8% | -68.4% (active) | 20.8% | -7.96% (active)
19 | C=C(C)[C@@H]1CC[C@]2(C(=O)N3CCN(C)CC3)CC[C@]3(C)[C@H](CC[C@@H]4[C@@]5(C)C/C(=C/c6ccncc6)[C@H](O)C(C)(C)[C@@H]5CC[C@]43C)[C@@H]12 | 4.32% [100 µM] (active) | -51% [100 µM] (active) | -27% [100 µM] (active) | -38.6% [100 µM] (active) | -67.4% [100 µM] (active) | -39.3% [100 µM] (active) | -46.3% [100 µM] (active) | 16.2% [100 µM] | -90.8% [100 µM] (active) | -74.8% [100 µM] (active) | -12.4% [100 µM] (active) | -13.4% [100 µM] (active) | -55.1% [100 µM] (active) | -48.5% [100 µM] (active) | -88.5% [100 µM] (active) | 4.1% [100 µM] (active) | -53.6% [100 µM] (active) | -72% [100 µM] (active) | -31.2% [100 µM] (active) | -13.6% [100 µM] (active)
